Bioassay records as filed in PubChem BioAssay.
The list is not random: actives were taken first. Their share in the collection is about 10%.
JMJD2A Tudor inh: inhibitors of human JMJD2A Tudor domain | O75164 | 390,000 tested, 4.4% active | AID 504339 | Potency, µM (top dose mostly 114 µM), for the others: at the highest dose activity change, negative = inhibition, hits mostly inhibitors | AlphaScreen JMJD2A-Tudor / H3K4me3 peptide binding; note: potency is the fitted concentration of half-maximal effect; % is set by controls: 0 for no effect and ±100 for the full control effect; nearly all actives have a fitted effect of over 50% in size
CtBP-E1A inh: blocks the CtBP interaction with E1A | activity change, % (no concentration beside the values) | AlphaScreen GST-E1A/His-CtBP binding, 1536-well; stronger effect = lower value | 340,000 tested, 0.49% active | AID 651724; in the data active = activity change below about -65%; inconclusive = mostly about -30% to -63%; note: % is set by controls: 0 for no effect and ±100 for the full control effect
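Steps: dispense buffer (Tris pH 8.0, NaCl 300 mM, TCEP 1 mM, BSA, Tween 20); add 5X protein mix (GST-E1A, His-CtBP, 125 nM each); pin 23 nL compound; 2 h at 37 °C, dark; add 5X beads (50 ug/mL); 1 h; read.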
BAZ2B block: inhibitors of human BAZ2B bromodomain. Q9UIF8. AlphaScreen BAZ2B-H3K14Ac peptide displacement. Potency, µM (titrated, usually from 114 µM), without a hit: top-dose activity change, negative = inhibition, usual class: inhibitors. 360,000 tested, 4.4% active. AID 504333; note: potency is the fitted concentration of half-maximal effect; % is set by controls: 0 for no effect and ±100 for the full control effect; nearly all actives have a fitted effect of over 60% in size
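Inhibition is scored as reduced AlphaScreen emission. The BAZ2B/b-H3(5-23)K14Ac complex (50 nM each) in PBS pH 7.4, 0.01% Tween-20 meets compound (up to 110 uM) for 30 min at RT before bead addition.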
Six1-Eya2 inh: inhibitors of human Six1/Eya2 interaction; Q15475+O00167; AlphaScreen GST-Six1/His-Eya2 binding, biochemical; stronger effect = lower value; activity change, % (test concentration not listed); 360,000 tested, 0.56% active; in the data active = activity change below about -65%; inconclusive = mostly about -30% to -63%; note: % is set by controls: 0 for no effect and ±100 for the full control effect
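AlphaScreen with GST-Six1 and His-Eya2 (5X mix: 250 nM and 500 nM), glutathione donor and nickel acceptor beads; buffer 50 mM Tris pH 8.0, 300 mM NaCl, 1 mM TCEP; 1 h at 37 C in the dark.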
G9a block: blocks human histone lysine methyltransferase G9a; Q96KQ7; G9a H3K9 monomethylation, AlphaScreen, 2 h; Potency, µM (top dose mostly 102 µM), without a hit: top-dose activity, negative = inhibition, usual class: inhibitors; 350,000 tested, 8.8% active; note: potency is the fitted concentration of half-maximal effect; % is set by controls: 0 for no effect and ±100 for the full control effect; nearly all actives have a fitted effect of over 75% in size
Target sequence (Q96KQ7 913-1193 limits assumed): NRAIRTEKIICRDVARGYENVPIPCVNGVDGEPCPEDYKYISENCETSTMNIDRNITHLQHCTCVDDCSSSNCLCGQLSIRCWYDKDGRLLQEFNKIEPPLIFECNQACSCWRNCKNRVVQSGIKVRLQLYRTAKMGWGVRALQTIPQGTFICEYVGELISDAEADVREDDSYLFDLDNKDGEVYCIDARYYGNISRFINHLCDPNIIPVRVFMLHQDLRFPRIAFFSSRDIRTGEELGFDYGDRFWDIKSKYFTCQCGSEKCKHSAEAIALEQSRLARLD
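Signal arises when biotinylated H3K9 peptide, once monomethylated, bridges streptavidin donor and antibody-captured acceptor beads. Enzyme at 20 nM was preincubated 15 min with test compounds; peptide 500 nM and SAM 20 uM then reacted for 2 h.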
HP1b chromo inh: blocks HP1-beta chromodomain binding to methylated histone tails | P83916 | AlphaScreen HP1-beta / biotin-H3K9me3 peptide binding | Potency, µM (top dose mostly 114 µM), for the others: at the top dose activity change, negative = inhibition, most hits filed as inhibitors | 390,000 tested, 0.56% active | AID 540317; note: potency is the fitted concentration of half-maximal effect; nearly all actives have a fitted effect of over 70% in size
Target sequence (P83916 whole entry, looked up): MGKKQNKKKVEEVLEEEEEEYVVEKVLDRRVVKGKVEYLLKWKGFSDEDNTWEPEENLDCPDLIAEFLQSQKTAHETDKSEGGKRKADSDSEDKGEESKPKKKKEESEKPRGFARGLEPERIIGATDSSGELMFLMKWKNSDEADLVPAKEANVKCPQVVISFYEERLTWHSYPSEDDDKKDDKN
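AlphaScreen: HP1-beta (50 nM) preformed 30 min with biotin-H3(1-18)K9me3 peptide (50 nM) in PBS pH 7.4, 0.01% Tween-20. Compound added for 30 min at RT, then streptavidin donor/nickel chelate acceptor beads (10 ug/mL) for 30 min.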
The depositor's hits bear a star; u = inconclusive; x = no result given; [ ] = remark or other dose. Unless noted, calls come from the whole dose curve; as a rule, active = well fitted inhibition curve with a large enough effect; inconclusive = small, poorly fitted or top-dose-only effect; inactive = no such curve, though single readings can be large or run the other way.

SMILES | JMJD2A Tudor inh | CtBP-E1A inh | BAZ2B block | Six1-Eya2 inh | G9a block | HP1b chromo inh
COc1ccc(CNC(=O)CN(C)Cc2ccc(C(C)(C)C)cc2)cc1 | 2.8µM* | -4 | 22µM* | 0 | 40µM* | u
CC1CCN(c2ccccc2NC(=O)c2ccc(N3CCOCC3)c([N+](=O)[O-])c2)CC1 | -1% | 7 | 7% | 3 | 8%[59 µM] | 0%
CCCCCCCCN1[C@@H](CC(=O)O)c2ccc(C(F)(F)F)cc2S1(=O)=O | -21% | 9 | x | 3 | x | 27%
Cc1cccc(C)c1NC(=O)C1CCCN(S(=O)(=O)c2c(C)noc2/C=C/N(C)C)C1 (centres undefined) | -12% | x | -18% | x | 2%[59 µM] | 45%
COc1cc(OC)c2c(c1C(CCN1CCCC(C)C1)c1ccc(N(C)C)cc1)OC(=O)CC2c1ccc(N(C)C)cc1 (centres undefined) | 8.9µM* | x | x | x | x | u
COc1cc(/C=C/C(=O)Nc2ccc(OC)c(S(=O)(=O)N3CCOCC3)c2)ccc1OC(F)F | -22% | 0 | x | -26 | x | 19%
COc1ccc(C2C=C(c3ccccc3)Nc3nc(NC(=O)/C=C/c4ccccc4)nn32)cc1 (centres undefined) | 2% | x | 4% | x | -35%[59 µM] | 49%
CC(C)(C)/C(O)=C/c1nc2cc(Cl)ccc2oc1=O | u | -13 | -25% | -7 | 45µM* | 23%
Cc1ccccc1NC(=O)CSc1nn2c(=O)c(C)nnc2s1 | 89µM* | -92* | u | -84* | 23% | 24%
O=C(OCc1ccc([N+](=O)[O-])cc1)C1CCN(S(=O)(=O)c2ccccc2)CC1 | -8% | 1 | 3% | -16 | -4%[59 µM] | 20%
CC1(C(=O)Nc2ccc(Cl)cc2)Cc2c(-c3cccc(C(F)(F)F)c3)ccnc2O1 (centres undefined) | x | 0 | x | -7 | x | x
NC(=S)c1ccc[n+]([O-])c1 | 1.1µM* | -1 | x | 6 | x | u
COc1ccc(S(=O)(=O)Nc2cc3c(cc2NCc2ccccc2)n(C)c(=O)n3C)cc1 | 50µM* | x | 45µM* | x | 16µM* | 2%
COC(=O)C(NNc1ccccc1)(NC(=O)c1ccc(F)cc1)C(F)(F)F (centres undefined) | -21% | -7 | -8% | -5 | 35µM* | 8%
COc1cccc(CNc2nc3ccccc3c3nc(-c4cccc(C)c4)nn23)c1 | 1% | x | 8% | x | 14%[59 µM] | 51%
CN(C)c1ccc(NC(=O)CSc2nc3ccccc3c(=O)n2CC2CCCO2)cc1 (centres undefined) | -13% | 0 | -18% | 0 | u | -10%
COc1ccc(-c2nnc3n2N=C(c2ccccc2OC)CS3)cc1 | -36% | x | x | x | x | x
O=c1c2c(-c3ccccc3)csc2nc2c3ccccc3c(NCCN3CCOCC3)nn12 | -26% | -88* | -18% | -82* | u | 34%
CC1CCN(C2CC(=O)N(c3ccccc3)C2=O)CC1 (centres undefined) | -1% | 10 | -21% | 2 | 28µM* | 62%
CCOC(=O)c1cc(S(=O)(=O)Nc2cc(C)c(Cl)cc2OC)[nH]n1 | u | x | -34% | x | 14µM* | 1%[57 µM]
Cc1ccccc1C(=O)NC(=S)NCC(=O)c1ccccc1 | 0% | -4 | 8% | -3 | -5% | 5%
O=C(CCCN1C(=O)/C(=C/c2ccccc2Cl)SC1=S)N1CCCC1 | 14µM* | x | 14µM* | u | -6%[12.7 µM] | u
CCNC(=O)C(=O)NCC1CCCN1S(=O)(=O)c1cccs1 (centres undefined) | -7% | 1 | -5% | 3 | 3% | 14%
CCOC(=O)c1[nH]c2ccccc2c1NC(=O)CC | -12% | -23 | -4% | 13 | 9% | 35%
